From PubChem
L3MBTL1 inh – inhibitors of human L3MBTL1; AlphaScreen L3MBTL1–H3K9me1 peptide binding; Potency, µM (series often up to 57.1 µM), without a hit: at the highest dose activity, negative = inhibition, most hits filed as inhibitors; 0.66% of 230,000 active; note: % is set by controls: 0 for no effect and ±100 for the full control effect; nearly all actives have a fitted effect of over 60% in size
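Read-out is AlphaScreen signal from streptavidin donor and nickel chelate acceptor beads (10 ug/mL final each) bridging L3MBTL1 (50 nM) and biotinylated K9-monomethylated H3(1-15) peptide (75 nM), after 30 min compound exposure at room temperature.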
Sfp inh – Sfp phosphopantetheinyl transferase inhibition | Potency, µM, without a hit: largest response in the series, negative = inhibition, usual class: inhibitors | 3.5% of 310,000 active | Q9F4F7 | Biochemical Sfp PPTase activity, qHTS;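 note: the enzyme is Sfp with the accession as filed and its product quenches rhodamine fluorescence; 0% = enzyme reaction without inhibitor and -100% = no enzyme wells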
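Reaction rates are the 30-min fluorescence difference (ex 525, em 598 nm) in wells containing 15 nM Sfp, 5 uM rhodamine-CoA and 12.5 uM BHQ-2-YbbR at pH 7.6 with 10 mM MgCl2.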
HP1b binding inh – inhibitors of HP1-beta chromodomain binding to methylated histone tails; P83916; AlphaScreen HP1-beta / biotin-H3K9me3 peptide binding; Potency, µM (doses to about 114 µM), without a hit: at the highest dose activity change, negative = inhibition, usual class: inhibitors; 0.56% of 390,000 active; AID 540317; note: nearly all actives have a fitted effect of over 70% in size
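HP1-beta protein (50 nM final) preincubated 30 min at room temperature with biotinylated H3(1-18)K9me3 peptide (50 nM) in PBS pH 7.4, 0.01% Tween-20, then compound added for 30 min. AlphaScreen streptavidin donor/nickel chelate acceptor beads (10 ug/mL final), 30 min dark, luminescence read.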
G9a block – blocks human histone lysine methyltransferase G9a; 8.8% of 350,000 active; G9a H3K9 monomethylation, AlphaScreen, 2 h; Q96KQ7; Potency, µM (highest dose often 102 µM), without a hit: at the highest dose activity, negative = inhibition, hits mostly inhibitors; note: % is set by controls: 0 for no effect and ±100 for the full control effect; nearly all actives have a fitted effect of over 75% in size
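Quantitative HTS format: methyltransferase activity on a biotin-tagged H3K9 peptide is measured by AlphaScreen, using a rabbit anti-monomethyl-H3K9 antibody with streptavidin donor and anti-IgG acceptor beads. Final levels are 20 nM enzyme, 500 nM peptide, 20 uM SAM; 2 h RT.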
BAZ2B block – BAZ2B (human) inhibition; AID 504333; Potency, µM (top dose mostly 114 µM), inactives show top-dose activity change, negative = inhibition, hits mostly inhibitors; AlphaScreen BAZ2B-H3K14Ac peptide displacement; 4.4% of 360,000 active; Q9UIF8; note: % is set by controls: 0 for no effect and ±100 for the full control effect; nearly all actives have a fitted effect of over 60% in size
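In this displacement format the biotinylated H3(5-23) peptide acetylated at Lys14 serves as ligand at 50 nM, with BAZ2B at 50 nM in PBS pH 7.4 containing 0.01% Tween-20. Donor and acceptor beads are 10 ug/mL final.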
JMJD2A Tudor inh – JMJD2A Tudor domain (human) inhibition; O75164; AlphaScreen JMJD2A-Tudor / H3K4me3 peptide binding; Potency, µM (doses to about 114 µM), for inactives: at the top dose activity change, negative = inhibition, hits mostly inhibitors; 4.4% of 390,000 active; note: % is set by controls: 0 for no effect and ±100 for the full control effect; nearly all actives have a fitted effect of over 50% in size
* hit, by the source's call; ? = inconclusive; . = not tested or not shown; ! = not confirmed by another sample; [ ] = dose if it differs, or a comment. Only some compounds are listed: those with a hit (about 12% of all), similar ones and a draw of the others. Calls come from the whole dose curve; as a rule, active = well fitted curve in the direction sought with a large enough effect; inconclusive = small, poorly fitted or top-dose-only effect, or another doubt; inactive = no such curve, though single readings can be large; an effect the other way counts as inactive or inconclusive. Potency is the fitted concentration of half-maximal effect.

SMILES | L3MBTL1 inh | Sfp inh | HP1b binding inh | G9a block | BAZ2B block | JMJD2A Tudor inh
C[C@]12O[C@H](C[C@]1(O)CO)n1c3ccccc3c3c4c(c5c6ccccc6n2c5c31)CNC4=O | . | 0% | . | -25%[12.7 µM] | . | .
CCCSc1ncc(Cl)c(C(=O)Nc2c(C(=O)c3ccc(F)cc3)oc3ccccc23)n1 | . | . | 7% | -2%[59 µM] | 0% | -19%
Cc1ccc(NC(=O)c2ccc(-n3cccn3)c([N+](=O)[O-])c2)cc1 | 0% | 9% | -8% | 10% | -10% | -31%
Cc1n[nH]c(=S)n1/N=C/c1ccccc1 | 3% | 4% | 24% | 10µM* | -7% | 4µM*
CCCCn1c(C)cc2c(c1=O)[C@H]1O[C@](CCCCN3C(=O)c4ccccc4C3=O)(Cc3ccccc31)O2 | . | 6% | . | . | -6%[22.9 µM] | .
Cc1ccc(NC(=O)CSCC(=O)N(C)CC(=O)Nc2cccc(F)c2)cc1 | -5% | . | 20% | 45µM* | 2% | -6%
Cc1ccc(NS(=O)(=O)c2ccc(-c3cnc(C4CC4)o3)cc2)cc1N(C)C | . | . | -5% | ? | ? | ?
Cc1c(Cl)cccc1NC(=O)c1ncn[nH]1 | . | -12% | 28% | 11µM* | 20µM* | 25µM*
CC(C)c1cnc2c(c1SCC(=O)NCc1ccccc1)c(=O)n(C)c(=O)n2C | . | . | 13%[57 µM] | 14%[59 µM] | 12% | -17%
CN(Cc1ccco1)c1ccnc(-c2ccoc2)n1 | . | 50µM* | . | . | . | .
Cc1ccc(-c2cn3c(n2)sc2cc(C(=O)NCCC4=CCCCC4)ccc23)c(C)c1 | . | . | 134% | 40%[59 µM] | 9% | 43%
Cc1ccc2[nH]c(=O)c(CN(Cc3ccco3)C(=O)c3cccs3)cc2c1 | 1% | 7% | . | 5%[59 µM] | 3% | .
N#Cc1cc2c(OCC(O)CN3CCN(C(c4ccccc4)c4ccccc4)CC3)cccc2[nH]1 (configuration not stated) | . | ? | . | -42%[59 µM] | . | .
COc1ccc(N2CCN(S(=O)(=O)c3ccc(OC)c(C(=O)N4CCCC4)c3)CC2)cc1 | . | 6% | 11% | 79µM* | -6% | -6%
O=C(COc1coc(CN2CCCc3ccccc32)cc1=O)Nc1ccc([N+](=O)[O-])cc1 | -4% | . | 8% | 11µM* | -9% | -18%
Cc1ccc(S(=O)(=O)N2CCN(c3cc(-c4cccs4)nc4ccccc34)CC2)cc1 | . | . | -1% | . | . | -16%
N#C/C(=C/C1=C(N2CCOCC2)C(=C/c2ccccc2)/CC1)C(=O)Nc1ccccc1F | . | . | 5µM* | . | . | 10µM*
COc1ccc(NC(=O)CSc2ncccc2C(=O)OC(C)C)cc1OC | . | 9% | -3% | ? | ? | -12%
COCCNC(=S)N(C)C1(c2ccccc2Cl)CCCCC1=O (configuration not stated) | -2% | -18% | 27% | 45µM* | -13% | -3%
COC(=O)c1cccc(Nc2ncnc3sccc23)c1 | -5% | -2% | 54% | 35µM* | . | -12%
O=C(NNC(=O)c1ccc(NC(=O)c2ccccc2)cc1)Nc1ccccc1 | -3% | -3% | 15% | ? | 71µM* | ?
Nc1ccccc1C(=O)/C=C\c1ccc2c(c1)OCO2 | . | 7% | . | . | . | .
C=CCC1CCCC(=O)N2CC[C@H](O)C12 (some centres not stated) | -12% | 22% | 9% | 79µM*! | -5% | -25%
CCN(c1ccccc1)c1nnc(NC(=O)Nc2cccc(Br)c2)s1 | . | . | 29% | -30%[59 µM] | -9% | -4%
Cc1cccc(Cc2c(C)nc3nc(SCc4cccc(F)c4)nn3c2C)c1 | . | . | 0% | 31%[59 µM] | 3% | 6%
SMILES | L3MBTL1 inh | Sfp inh | HP1b binding inh | G9a block | BAZ2B block | JMJD2A Tudor inh
O=C(c1ccccc1)[C@@H]1[C@@H]2C(=O)N(c3ccc(F)cc3)C(=O)[C@@H]2C2CCCN21 (some centres not stated) | 8% | 89µM* | -10% | . | -1% | ?
CCc1ccc[n+](-c2[nH]c(=O)sc2/C=N/N=C(\N)[O-])c1 | . | ? | 22% | 17% | -27% | 6%
CC1CCC(NC(=O)COC(=O)CSc2ccc(C(N)=O)cc2[N+](=O)[O-])CC1 (configuration not stated) | 4% | . | 30% | 50µM* | -6% | -17%
O=C(Nc1ccc(N2CCOCC2)cc1)Nc1ccc2nc(-c3ccco3)c(-c3ccco3)nc2c1 | ? | 10µM* | -17% | 1.8µM* | 5% | ?
Cc1cc(C)c(Cn2c3ccccc3c3cnn(CC(=O)NCc4ccc(Cl)cc4)c(=O)c32)c(C)c1 | . | . | 32% | 3%[59 µM] | 4% | -1%
CCCn1c(NCc2ccc(N(C)C)cc2)nc2ccccc21 | . | -9% | -14% | 50µM* | ? | ?
COc1ccc(OCCn2cncn2)cc1 | . | -3% | -13% | 22µM* | 56µM* | 7.9µM*
Clc1cccc(CN2CCSCC2)c1Cl | -5% | -32% | ? | 3.5µM* | ? | 3.5µM*
CCN(CC)S(=O)(=O)c1cccc(C(=O)NCCCn2ccnc2)c1 | 8% | 10% | 33% | 56µM* | -26% | -4%
Fc1ccc(-[n+]2nc(Nc3ccccc3)sc2-c2ccc(OCc3ccccc3)cc2)cc1 | -10% | -19% | 12% | . | ? | 89µM*
O=C(Nc1ccccc1C(=O)O)c1cccc(S(=O)(=O)N2CCCC2)c1 | . | . | 13% | -4%[59 µM] | 2% | -17%
COc1cccc(OC)c1OCCCCN1CCC(Cc2ccccc2)CC1 | 3%[11.4 µM] | -3% | ? | 13µM* | 28µM* | 3.2µM*
CCC(=O)O[C@H](CC(=O)O)C[N+](C)(C)C | . | -4% | . | . | . | .
Cc1[nH]n(S(=O)(=O)Cc2ccccc2)c(=O)c1N=Nc1ccccc1Cl | . | 11% | -19% | 50µM* | . | ?
Cc1ccc(NC(=O)CSc2ccc(-c3ccco3)nn2)cc1 | . | 20µM* | 8% | 40µM* | -1% | -8%
